# PPC-1+TRAIL kill: compounds killing PPC-1 cancer cells with TRAIL present, primary screen, TRAIL potentiator project, ATPLite luminescence, uHTS. PPC-1 cells + TRAIL, ATPLite viability luminescence. cell killing (% activity), % at 4 µM or 5 µM. hit rate 0.41% among 220,000;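 active = cell killing above 50% in the first pass at 4 µM, then a duplicate retest at 5 µM averaging 50% or more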;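 also: plate controls were cells with TRAIL plus DMSO for no effect and medium-only wells lacking cells for full effect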
# TRAIL sens C8: viability loss with TRAIL in NB7+C8 cells, primary screen, TRAIL sensitizer project, cell-based, ATPlite luminescence; inhibition (viability loss, TRAIL sensitization), % at 10 µM; hit rate 1% among 360,000; AID 624354, 2012;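 active = compounds causing at least 50% loss of cell viability in the single-dose screen, relative to plate controls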
# SENP6 inh: SENP6 protease inhibitors, primary screen, biochemical, luminescence, uHTS | Recombinant SENP6 catalytic domain, aminoluciferin luminescence | inhibition, % at 10 µM | hit rate 1.8% among 330,000;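 active = inhibition above about 50% at the single tested dose, limit read from the data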;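 also: plate controls were DMSO wells with enzyme for no effect and DMSO wells lacking enzyme for full effect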
# SENP7 block: SENP7 protease inhibitors, primary screen, biochemical, luminescence, uHTS; hit rate 1.5% among 330,000; inhibition, % at 5 µM; Sentrin-specific protease 7 (Homo sapiens), Q9BQF6; recombinant SENP7, Z-RLRGG-aminoluciferin luminescence, 40 min;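 active = inhibition above about 50% at the single test dose, limit read from the data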;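 also: plate controls were DMSO with enzyme for no effect and no enzyme buffer wells for full effect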
# Target sequence (Q9BQF6 706-1050 limits assumed): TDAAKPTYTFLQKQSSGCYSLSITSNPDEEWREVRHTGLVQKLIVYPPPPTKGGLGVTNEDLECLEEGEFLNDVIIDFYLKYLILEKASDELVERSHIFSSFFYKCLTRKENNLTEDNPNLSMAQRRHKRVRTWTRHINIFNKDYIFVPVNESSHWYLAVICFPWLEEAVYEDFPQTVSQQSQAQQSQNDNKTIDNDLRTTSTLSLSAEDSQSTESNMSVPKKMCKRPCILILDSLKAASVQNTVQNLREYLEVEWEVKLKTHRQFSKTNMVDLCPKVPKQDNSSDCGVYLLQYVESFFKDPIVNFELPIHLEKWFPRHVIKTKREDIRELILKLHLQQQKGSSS
# SENP8 block-1: SENP8 protease inhibitors, primary screen, biochemical, luminescence; purified SENP8, Z-RLRGG-aminoluciferin cleavage; hit rate 1.2% among 330,000; inhibition, % at 10 µM; AID 2540, 2010; in the data active = inhibition above about 50%
# SENP8 block-2: human SENP8 protease inhibitors, primary screen, biochemical, fluorescence, Nedd8 protein substrate, uHTS | inhibition, % at 20 µM | hit rate 0.64% among 360,000 | recombinant SENP8; in the data active = inhibition mostly above about 40%, no sharp cut-off; inactive = mostly below about 27%
# SENP8 confirm: SENP8 protease inhibitors, retest, confirmation, biochemical, luminescence, single concentration | hit rate 40% among 6,200 | AID 488912, 2010 | inhibition, % at 12.5 µM | shares compounds with SENP7 block | Recombinant SENP8, Z-RLRGG-aminoluciferin luminescence, 60 min;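 active = mean inhibition across replicates above about 50%, limit read from the data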
# SENP6 conf: SENP6 protease inhibitors, confirmation, biochemical, luminescence, single concentration; shares compounds with SENP7 block; recombinant SENP6, Z-RLRGG-aminoluciferin luminescence; inhibition, % at 12.5 µM; hit rate 58% among 6,200
# SENP7 confirm: SENP7 protease inhibitors, retest, confirmation, biochemical, luminescence, single concentration | shares compounds with SENP7 block | recombinant SENP7, Z-RLRGG-aminoluciferin luminescence, 40 min | inhibition, % at 12.5 µM | hit rate 69% among 6,200 | AID 488917, 2010
# Casp3 select: caspase-3 protease inhibitors, confirmation, selectivity assay for SENP inhibitor project, biochemical, single concentration | shares compounds with SENP7 block | purified caspase-3, Z-DEVD-aminoluciferin luminescence, 60 min | inhibition, % at 12.5 µM | hit rate 60% among 6,200;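 active = mean inhibition above about 50%, limit read from the data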;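 also: plate controls were enzyme with DMSO for no effect and wells without caspase-3 for full effect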
# Target sequence (P42574 28-227 limits assumed): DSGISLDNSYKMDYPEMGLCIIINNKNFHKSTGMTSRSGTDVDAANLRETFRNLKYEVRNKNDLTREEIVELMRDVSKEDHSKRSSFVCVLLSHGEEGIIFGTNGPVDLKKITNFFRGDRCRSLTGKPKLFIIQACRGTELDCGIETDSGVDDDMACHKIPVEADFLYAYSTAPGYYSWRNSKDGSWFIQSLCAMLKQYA
# Luc interf: counter-screen for SENP inhibitors: luminescence interference | hit rate 39% among 6,200 | shares compounds with SENP7 block | Pre-incubated SENP8/Z-RLRGG-aminoluciferin, luciferase luminescence interference | inhibition, % at 12.5 µM;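 active = mean inhibition above about 50% when retested at one dose, limit read from the data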;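 also: plate controls were DMSO wells with completed reaction for no effect and substrate without enzyme for full effect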
# Active calls of the source: *; · = not tested or not shown. Most compounds without a hit are left out; they make up all but 3% or so of the library.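 The calls were made as follows, unless noted: active = mean inhibition above about 50% in the one-dose retest (limit read from the data); inactive = the rest.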
SMILES,PPC-1+TRAIL kill,TRAIL sens C8,SENP6 inh,SENP7 block,SENP8 block-1,SENP8 block-2,SENP8 confirm,SENP6 conf,SENP7 confirm,Casp3 select,Luc interf
O=C(COC(=O)c1ccc([N+](=O)[O-])s1)NC(=O)NCc1ccccc1,28,-8,87*,32,66*,23,75*,84*,40,6,-3
CCOC(=O)C1=CNS(=O)(=O)NC1c1ccc(C(F)(F)F)cc1 (stereo unspecified),·,-2,·,5,·,-100,·,·,·,·,·
C=C(Cl)COc1ccc2c(CC)cc(=O)oc2c1,10,21,-18,57*,-20,-129,6,6,6,3,0
O=C(Nc1nc2c(F)cc(F)cc2s1)c1ccc([N+](=O)[O-])o1,·,0,73*,32,69*,6,-24,-13,-3,-5,-3
O=c1c2ccccc2oc2ccc(-c3ccc4cc[nH]c4c3)cc12,·,53*,50*,62*,53*,-18,-10,4,8,3,-2
CCCC[n+]1ccn(C2=C([O-])c3ccccc3C(=O)/C2=N\S(=O)(=O)c2ccc(Cl)cc2)c1,20,33,57*,30,26,48*,16,50*,0,-2,-4
Cc1cccc(/C(N)=N/OC(=O)c2ccoc2C)c1,·,91*,97*,98*,94*,14,97*,97*,102*,97*,96*
CCn1c(C)nc2cc(C(=O)NNC(=O)c3ccc(C)cc3)ccc21,·,1,2,6,4,-41,·,·,·,·,·
CCCCC(=O)c1c(O)c2ccccc2oc1=O,20,-9,4,2,2,16,·,·,·,·,·
O=C(NCc1ccc(Cl)cc1)N1CCN(Cc2ccccc2)CC1,·,3,2,4,-12,7,·,·,·,·,·
O=C(Nc1ccccc1)Nc1nccs1,17,-20,25,7,5,9,·,·,·,·,·
O=C1c2ccc(Oc3cccc([N+](=O)[O-])c3)cc2C(=O)N1c1ccccn1,6,-4,-9,15,-7,7,·,·,·,·,·
COC(=O)c1ccc(NC(=O)Nc2ccc(F)c(Cl)c2)cc1,-16,5,-50,58*,-1,4,14,18,84*,22,26
O=C(Nc1ccc2nc(-c3ccccc3)[nH]c2c1)c1ccco1,18,23,20,9,-5,-237,·,·,·,·,·
CCOC(=O)C1(C(F)(F)F)N=C(C(F)(F)F)Nc2ccccc21 (stereo unspecified),15,-11,3,72*,-5,5,9,7,2,-4,-8
Cc1cccn2c(=O)c3cc(C(=O)NCCC4=CCCCC4)n(C)c3nc12,·,16,-12,-1,3,-375,·,·,·,·,·
C[C@H](NC(=O)c1ncn2c1c(=O)[nH]c1ccccc12)c1ccccc1,·,22,·,·,·,-346,·,·,·,·,·
Cc1cc(NC(=O)c2cccc(F)c2)ncc1NC(=O)c1ccco1,13,11,94*,93*,82*,19,87*,87*,99*,95*,88*
S=C(Nc1cccnc1)Nc1cccc2cnccc12,38,-5,95*,85*,92*,-55,20,48,28,4,-1
CC(=O)N(C)c1ccc(N=NC2C(=O)N(C(N)=S)N=C2C)cc1 (stereo unspecified),·,5,2,80*,77*,15,86*,84*,97*,95*,87*
Cc1nc(C#N)c(N/N=C/c2cccc(Cl)c2)o1,-2,12,78*,11,86*,-19,-3,91*,100*,80*,84*
Cc1ccc(C(=O)CNc2ccccc2)cc1,·,-1,11,-4,6,22,·,·,·,·,·
CCOC(=O)N1CCN(C(=O)Nc2ccc3nc(C)sc3c2)CC1,16,2,-4,-2,-3,-122,·,·,·,·,·
O=C(NCCO)c1nc(C(=O)c2ccc(Cl)cc2)c2ccccc2n1,·,-5,3,10,-5,18,·,·,·,·,·
Nc1nonc1-n1nnc(C(=O)N/N=C/c2ccco2)c1CSc1ccccc1,·,1,9,-12,-9,-41,·,·,·,·,·
SMILES,PPC-1+TRAIL kill,TRAIL sens C8,SENP6 inh,SENP7 block,SENP8 block-1,SENP8 block-2,SENP8 confirm,SENP6 conf,SENP7 confirm,Casp3 select,Luc interf
Cc1ccc(C)c(NNC(N)=S)c1,2,3,-22,-1,-7,15,·,·,·,·,·
O=C(Cc1ccccc1)c1ccc2c(c1)OCCO2,2,6,73*,69*,71*,3,70*,65*,91*,78*,76*
C=CCc1cccc(/C=N/NC(=O)c2ccc3nc[nH]c3c2)c1O,·,31,13,-6,2,2,·,·,·,·,·
Cc1ccc2nc(-c3cccnc3SCC(=O)N3c4ccccc4CC3C)[nH]c2c1 (stereo unspecified),17,3,55*,-2,33,-165,29,23,70*,36,-2
Cc1ccc(C)c(S(=O)(=O)NCc2ccc3c(c2)OCO3)c1,·,3,-6,-2,10,13,·,·,·,·,·
C/C=C/c1ccc(OCC(O)CN(C)Cc2ccc(SC)cc2)c(OC)c1 (stereo unspecified),·,-2,5,-3,4,12,·,·,·,·,·
O=C(C1CCC1)N1CCc2cc(S(=O)(=O)NC3CCCc4ccccc43)ccc21 (stereo unspecified),33,19,5,97*,-3,14,5,6,3,0,4
COCCCNC(=O)c1c[nH]c2ccc(S(=O)(=O)N3CCc4ccccc43)cc2c1=O,22,23,-3,11,0,2,·,·,·,·,·
Cc1c(N2C(=O)/C(=C/c3ccccc3)SC2=S)c(=O)n(-c2ccccc2)n1C,9,0,-10,13,1,24,·,·,·,·,·
Cc1ccc(NC(=O)c2cc3ccccc3oc2=O)cc1S(=O)(=O)N(C)C,28,56*,36,73*,25,9,22,25,17,39,7

# Compound activity: PubChem BioAssay, Sanford-Burnham Center for Chemical Genomics
